Experimental data taken from PubChem BioAssay (NCI).
Where “and” joins values, the source holds several entries; their conditions need not be identical. Equal values may be shown once. Compounds without any hit were thinned out: in the full panel of roughly 79,000, 15% have a hit. Some structures have more than one record in an assay (separate samples or runs), and their calls can disagree. Calls of active or inactive are those of the source. No stated cut-off is given here; in the data, active means growth inhibition above about 70%; inactive means the rest.

Columns and labels:
[1] = NCI Yeast Anticancer Drug Screen. Data for the rad50 strain (AID 155);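 further: 0% = growth of vehicle-only cultures of the same strain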; conditions: S. cerevisiae rad50 strain growth inhibition, stronger effect = higher value
In short: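 Readout: growth inhibition relative to vehicle-treated cultures. Compound exposure was carried out in a genetically defined yeast strain deficient in DNA damage repair.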

[2] = NCI Yeast Anticancer Drug Screen. Data for the mec2-1 strain (AID 157); conditions: S. cerevisiae mec2-1 strain, stronger effect = higher value
In short: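 Each compound was tested on mec2-1 yeast, a strain altered in DNA damage repair or cell cycle control. Growth inhibition is reported relative to vehicle.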

[3] = NCI Yeast Anticancer Drug Screen. Data for the sgs1 mgt1 strain (AID 161);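 further: 0% = growth of cultures given vehicle only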; conditions: S. cerevisiae sgs1 mgt1 strain, stronger effect = higher value
In short: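 Genetically altered yeast, compound exposure, growth inhibition relative to vehicle.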

[4] = NCI Yeast Anticancer Drug Screen. Data for the cln2 rad14 strain (AID 165);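 further: 0% = growth equal to vehicle treated cultures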; conditions: S. cerevisiae cln2 rad14 strain, stronger effect = higher value
In short: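 Test compounds were added to cln2 rad14 yeast cultures; inhibition of growth was then determined by comparison with vehicle treatment.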

[5] = NCI Yeast Anticancer Drug Screen. Data for the bub3 strain (AID 167); conditions: S. cerevisiae bub3 mutant strain, stronger effect = higher value
In short: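 Readout: yeast growth inhibition, expressed relative to vehicle-only wells. The test organism is a mutant strain from a panel with lesions in DNA repair or checkpoint genes.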

[6] = NCI Yeast Anticancer Drug Screen. Data for the mlh1 rad18 strain (AID 175); conditions: S. cerevisiae mlh1 rad18 strain growth inhibition, stronger effect = higher value
In short: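 Inhibition values reflect reduced growth of mutant yeast versus vehicle-treated controls following compound exposure; the mutations affect DNA damage repair.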

[7] = at 5.0 µM (retest, dose inferred, filed as 0.5)
[8] = at 50.0 µM (retest, dose inferred, filed as 5.0)

Measured: growth inhibition

CSC1SCC2C(=O)N(C)C(C(C)C)C(=O)OCC(NC(=O)c3cnc4ccccc4n3)C(=O)NC(C)C(=O)N(C)C1C(=O)N(C)C(C(C)C)C(=O)OCC(NC(=O)c1cnc3ccccc3n1)C(=O)NC(C)C(=O)N2C (stereo not given)
active: [1]; [8] 98% and 97% | [1]; at 50.0 µM 98.8% and 91.2% | [2]; [8] 98% | [2]; at 50.0 µM 99.5% and 91.7% | [3]; [8] 98% | [3]; at 50.0 µM 98.8% and 93% | [4]; [8] 98% and 96% | [4]; at 50.0 µM 98.2% and 90.2% | [5]; [8] 98% and 97% | [5]; at 50.0 µM 98.7% and 90.3% | [6]; [8] 98% and 97% | [6]; at 50.0 µM 99% and 90.2%
7% (inactive) and 96% (active): [5]; [7]
4% (inactive) and 99% (active): [2]; [7]
6% (inactive) and 98% (active): [6]; [7]
8% (inactive) and 97% (active): [1]; [7]
8% (inactive) and 94% (active): [4]; [7]
2% (inactive) and 98% (active): [3]; [7]

C=CCOC(=O)c1ccc(C(=O)OCC=C)cc1
inactive: [1]; [7] -5% | [1]; [8] -77% | [1]; at 50.0 µM 50.6% | [2]; [7] -11% | [2]; [8] -32% | [2]; at 50.0 µM 52.2% | [3]; [7] -1% | [3]; [8] -13% | [4]; [7] 4% | [4]; [8] -26% | [4]; at 50.0 µM 39.4% | [5]; [7] 6% | [5]; [8] -53% | [5]; at 50.0 µM 44.8% | [6]; [7] 0% | [6]; [8] -41% | [6]; at 50.0 µM 64.3%
active: [3]; at 50.0 µM 78.5%

CCOC(=O)c1ccc(NCc2ccc3ccccc3n2)cc1
active: [1]; at 50.0 µM 71.6% | [3]; at 50.0 µM 79.4% | [6]; at 50.0 µM 74.3%
inactive: [1]; [7] -3% | [1]; [8] 15% | [2]; [7] -11% | [2]; [8] 14% | [2]; at 50.0 µM 51.5% | [3]; [7] -28% | [3]; [8] 44% | [4]; [7] -6% | [4]; [8] 4% | [4]; at 50.0 µM 19.1% | [5]; [7] 11% | [5]; [8] 55% | [5]; at 50.0 µM -11.1% | [6]; [7] -2% | [6]; [8] 57%

Oc1ccc(C(O)(c2ccccc2)c2ccccc2)cc1
inactive: [1]; [7] 45% and 42% | [2]; [7] 51% and 25% | [3]; [7] -30% and 35% | [4]; [7] 45% and 29% | [5]; [7] 21% and 36% | [6]; [7] 40% and 45%
48% (inactive) and 94% (active): [5]; [8]
57% (inactive) and 91% (active): [1]; [8]
63% (inactive) and 90% (active): [4]; [8]
59% (inactive) and 89% (active): [2]; [8]
90.2% (active) and 59.2% (inactive): [5]; at 50.0 µM
88.5% (active) and 69.3% (inactive): [6]; at 50.0 µM
30% (inactive) and 89% (active): [3]; [8]
60% (inactive) and 95% (active): [6]; [8]
89.9% (active) and 65.8% (inactive): [4]; at 50.0 µM
active: [1]; at 50.0 µM 88.8% and 71.1% | [2]; at 50.0 µM 91.2% and 89.2%
92% (active) and 48.6% (inactive): [3]; at 50.0 µM

CCOC(=O)/C(=C/c1ccc(OC)c(OC)c1)C(=O)c1ccccc1
inactive: [1]; [7] 12% | [1]; [8] 49% | [2]; [7] -19% | [2]; [8] 66% | [2]; at 50.0 µM 68% | [3]; [7] 2% | [3]; [8] 65% | [3]; at 50.0 µM 64.7% | [4]; [7] 27% | [5]; [7] 27% | [6]; [7] -7% | [6]; at 50.0 µM 56.5%
active: [1]; at 50.0 µM 74.7% | [4]; [8] 71% | [4]; at 50.0 µM 72.5% | [5]; [8] 92% | [5]; at 50.0 µM 78.4% | [6]; [8] 80%

O=NC1C(Br)C2CC1C1C(Cl)C(Cl)CC21 (stereo not given)
inactive: [1]; [7] 6% | [1]; [8] 10% | [1]; at 50.0 µM 58.7% | [2]; [7] 12% | [2]; [8] 13% | [2]; at 50.0 µM 29.9% | [3]; [7] -5% | [3]; [8] 6% | [4]; [7] -2% | [4]; [8] -7% | [4]; at 50.0 µM 44.1% | [5]; [7] 1% | [5]; [8] -6% | [5]; at 50.0 µM 10.1% | [6]; [7] 25% | [6]; [8] 66% | [6]; at 50.0 µM 49.2%
active: [3]; at 50.0 µM 76.8%

CC(=O)OC1CCC2(C)C(CCC3C4CCC(OC(C)=O)C4(C)CCC32)O1 (stereo not given)
inactive: [1]; [7] -3% | [1]; at 50.0 µM 36.2% | [2]; [7] 5% | [2]; at 50.0 µM 15.1% | [3]; [7] -23% | [3]; at 50.0 µM 43.6% | [4]; [7] -6% | [4]; [8] 41% | [4]; at 50.0 µM 15% | [5]; [7] -2% | [5]; [8] 66% | [5]; at 50.0 µM 11.3% | [6]; [7] 6% | [6]; at 50.0 µM 24.4%
active: [1]; [8] 79% | [2]; [8] 95% | [3]; [8] 70% | [6]; [8] 93%

CN(C)CCNC(=O)Cc1cc(O)c2c(c1O)C(=O)c1ccccc1C2=O
inactive: [1]; [7] 6% | [1]; [8] 42% | [2]; [7] 6% | [2]; [8] 16% | [2]; at 50.0 µM 23% | [3]; [7] 4% | [3]; [8] 28% | [4]; [7] -7% | [4]; [8] 12% | [4]; at 50.0 µM 54.7% | [5]; [7] 0% | [5]; [8] 16% | [5]; at 50.0 µM 16% | [6]; [7] 4% | [6]; [8] 10%
active: [1]; at 50.0 µM 75.3% | [3]; at 50.0 µM 81.3% | [6]; at 50.0 µM 82.1%

CCSC(=NC)Nc1ccc(Oc2ccc(Cl)cc2)cc1
active: [1]; [8] 90% | [1]; at 50.0 µM 81.9% | [2]; [8] 83% | [3]; [8] 99% | [3]; at 50.0 µM 92.4% | [4]; [8] 75% | [4]; at 50.0 µM 71.1% | [5]; [8] 72% | [5]; at 50.0 µM 88.2% | [6]; [8] 97% | [6]; at 50.0 µM 81.6%
inactive: [1]; [7] 38% | [2]; [7] 39% | [2]; at 50.0 µM 67.8% | [3]; [7] 40% | [4]; [7] 33% | [5]; [7] 46% | [6]; [7] 46%

c1ccc(N=c2cnc3c(ccc4ccccc43)o2)cc1
inactive: [5]; [7] 64%
active: [1]; [7] 97% | [1]; [8] 93% | [1]; at 50.0 µM 93.5% | [2]; [7] 97% | [2]; [8] 96% | [2]; at 50.0 µM 95.5% | [3]; [7] 96% | [3]; [8] 95% | [3]; at 50.0 µM 94.2% | [4]; [7] 99% | [4]; [8] 98% | [4]; at 50.0 µM 98.6% | [5]; [8] 84% | [5]; at 50.0 µM 79.2% | [6]; [7] 97% | [6]; [8] 96% | [6]; at 50.0 µM 96.8%

N#CC1(C2SCCS2=O)C2=C(C(=O)c3ccccc3C2=O)N2CCCC21 (stereo not given)
inactive: [1]; [7] 17% | [1]; [8] 56% | [2]; [7] 14% | [2]; [8] 49% | [3]; [7] 23% | [3]; [8] 67% | [4]; [7] 14% | [4]; [8] 40% | [4]; at 50.0 µM 43.2% | [5]; [7] 33% | [6]; [7] 17% | [6]; [8] 67%
active: [1]; at 50.0 µM 76.8% | [2]; at 50.0 µM 77.2% | [3]; at 50.0 µM 83.8% | [5]; [8] 80% | [5]; at 50.0 µM 70.2% | [6]; at 50.0 µM 89.9%

N#CC1Sc2ccccc2N1C(=O)OCc1ccccc1 (stereo not given)
active: [1]; [8] 86% | [1]; at 50.0 µM 90.1% | [2]; [8] 86% | [2]; at 50.0 µM 86.8% | [3]; [8] 89% | [3]; at 50.0 µM 94% | [4]; [8] 82% | [4]; at 50.0 µM 81.2% | [5]; [8] 91% | [5]; at 50.0 µM 93.5% | [6]; [8] 90% | [6]; at 50.0 µM 91.8%
inactive: [1]; [7] 7% | [2]; [7] 4% | [3]; [7] 11% | [4]; [7] 11% | [5]; [7] 20% | [6]; [7] 9%

CC(=O)Nc1nc(N)c2ncn(C3OC(C(O)CO)C(O)C3O)c2n1 (stereo not given)
inactive: [1]; [7] 0% | [1]; [8] 1% | [1]; at 50.0 µM 1.75% and -3.5% | [2]; [7] 0% | [2]; [8] 1% | [2]; at 50.0 µM 0.35% and -7.5% | [3]; [7] -3% | [3]; [8] -1% | [3]; at 50.0 µM 3% and 1.8% | [4]; [7] 1% | [4]; [8] 0% | [4]; at 50.0 µM 53.5% and -80% | [5]; [7] 1% | [5]; [8] 0% | [5]; at 50.0 µM -10.2% and 10.1% | [6]; [7] -1% | [6]; [8] 3% | [6]; at 50.0 µM 18.9% and -12.4%

O=C(CNCc1ccccc1)Oc1c(Cl)c(Cl)c(Cl)c(Cl)c1Cl
inactive: [1]; [7] 3% | [1]; [8] 32% | [2]; [7] 22% | [2]; [8] 43% | [2]; at 50.0 µM 62.5% | [3]; [7] -13% | [3]; [8] 55% | [4]; [7] -5% | [4]; [8] 11% | [4]; at 50.0 µM 51.4% | [5]; [7] -4% | [5]; [8] 31% | [5]; at 50.0 µM 20% | [6]; [7] 29% | [6]; at 50.0 µM 64.7%
active: [1]; at 50.0 µM 72.5% | [3]; at 50.0 µM 85.2% | [6]; [8] 73%

CCCC1CCC(=C2C(=O)CCC2=O)O1 (stereo not given)
-4.75% (inactive) and 90.7% (active): [1]; at 50.0 µM
-5.55% (inactive) and 92.7% (active): [3]; at 50.0 µM
2.55% (inactive) and 91% (active): [5]; at 50.0 µM
0.65% (inactive) and 91.2% (active): [4]; at 50.0 µM
-13.1% (inactive) and 90.8% (active): [6]; at 50.0 µM
-8.75% (inactive) and 92.2% (active): [2]; at 50.0 µM
inactive: [1]; [7] 6% | [1]; [8] 21% | [2]; [7] 2% | [2]; [8] 19% | [3]; [7] 9% | [3]; [8] 26% | [4]; [7] -2% | [4]; [8] 8% | [5]; [7] 8% | [5]; [8] 9% | [6]; [7] 15% | [6]; [8] 35%
